Reference: the supplement of paper PMC3545927
This is one part of the list. The hit rate among all sequences tested is not known here.

Target: furin, P09958
Assay: furin cleavage Z-score vs untreated control; higher = more cleavage, active = 3.5 or more, inactive = 1 or less, 8 variable residues between constant flanks
Summary of the method: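 Peptides 8 residues long, fused to a cDNA oligonucleotide, were fixed to magnetic beads by the N-terminus and exposed to purified furin. The 0.01 ml reactions contained 50 mM HEPES pH 7.5 with CaCl2 and NaCl at 1:10 enzyme:substrate and ran 7.5, 15 or 30 min. For the cleavage Z-score, log counts of sequenced released DNA were compared with furin-free reactions, lowess-adjusted and scaled by median absolute deviation.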

Chain of furin, P09958 (P09958 whole entry): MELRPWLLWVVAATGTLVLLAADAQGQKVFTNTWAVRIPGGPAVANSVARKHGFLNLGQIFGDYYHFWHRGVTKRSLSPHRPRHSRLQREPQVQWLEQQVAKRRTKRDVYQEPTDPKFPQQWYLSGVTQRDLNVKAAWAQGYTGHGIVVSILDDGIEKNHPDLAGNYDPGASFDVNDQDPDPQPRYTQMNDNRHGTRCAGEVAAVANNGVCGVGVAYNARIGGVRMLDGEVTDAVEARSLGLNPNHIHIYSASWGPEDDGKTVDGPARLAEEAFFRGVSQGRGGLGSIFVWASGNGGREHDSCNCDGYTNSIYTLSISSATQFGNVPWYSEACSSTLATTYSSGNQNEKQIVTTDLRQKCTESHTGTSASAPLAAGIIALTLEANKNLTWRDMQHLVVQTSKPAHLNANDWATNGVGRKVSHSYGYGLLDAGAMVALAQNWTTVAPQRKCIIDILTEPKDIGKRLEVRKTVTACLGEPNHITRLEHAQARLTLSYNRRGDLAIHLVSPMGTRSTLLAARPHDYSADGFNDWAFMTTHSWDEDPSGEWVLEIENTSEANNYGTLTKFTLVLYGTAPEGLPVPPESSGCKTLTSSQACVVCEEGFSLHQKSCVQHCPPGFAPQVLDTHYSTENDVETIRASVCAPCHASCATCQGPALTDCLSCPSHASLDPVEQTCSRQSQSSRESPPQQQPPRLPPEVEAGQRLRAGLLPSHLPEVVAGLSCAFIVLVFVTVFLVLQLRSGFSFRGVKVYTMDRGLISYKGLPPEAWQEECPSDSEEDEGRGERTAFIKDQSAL

B1: HC1574 (peptide)
chain: CASWLGNIIMAGNASASA
7.5 min
  furin cleavage Z-score: -0.174 (inactive)
15 min
  furin cleavage Z-score: -0.173 (inactive)
30 min
  furin cleavage Z-score: 0.459 (inactive)

B2: HC2223 (peptide)
chain: CAEVVTSTAVAGNASASA
7.5 min
  furin cleavage Z-score: -1.08 (inactive)
15 min
  furin cleavage Z-score: 1.73
30 min
  furin cleavage Z-score: 0.704 (inactive)

B3: HC1529 (peptide)
chain: CAGDDLVVICAGNASASA
7.5 min
  furin cleavage Z-score: -1.44 (inactive)
15 min
  furin cleavage Z-score: -0.0771 (inactive)
30 min
  furin cleavage Z-score: -0.978 (inactive)

B4: HC1314 (peptide)
chain: CAEPPVVHGCAGNASASA
7.5 min
  furin cleavage Z-score: 0.438 (inactive)
15 min
  furin cleavage Z-score: 1.71
30 min
  furin cleavage Z-score: -0.723 (inactive)

B5: FS-2944 (peptide)
chain: CARHRRATGAAGNASASA
7.5 min
  furin cleavage Z-score: 6.7 (active)
15 min
  furin cleavage Z-score: 5.37 (active)
30 min
  furin cleavage Z-score: 4.1 (active)

B6: FS-1896 (peptide)
chain: CARHLRSAGSAGNASASA
7.5 min
  furin cleavage Z-score: 1.18
15 min
  furin cleavage Z-score: -0.11 (inactive)
30 min
  furin cleavage Z-score: 2.17

B7: FS-1946 (peptide)
chain: CARDRRAAGSAGNASASA
7.5 min
  furin cleavage Z-score: 6.35 (active)
15 min
  furin cleavage Z-score: 7.75 (active)
30 min
  furin cleavage Z-score: 5.91 (active)

B8: HC70 (peptide)
chain: CATTPCRGSWAGNASASA
7.5 min
  furin cleavage Z-score: -0.828 (inactive)
15 min
  furin cleavage Z-score: -1.44 (inactive)
30 min
  furin cleavage Z-score: -0.599 (inactive)

B9: FS-1319 (peptide)
chain: CAEMSRTRRYAGNASASA
7.5 min
  furin cleavage Z-score: 5.42 (active)
15 min
  furin cleavage Z-score: 8.78 (active)
30 min
  furin cleavage Z-score: 8.64 (active)

B10: EK6 (peptide)
chain: CAEGERGFFYAGNASASA
7.5 min
  furin cleavage Z-score: -2.12 (inactive)
15 min
  furin cleavage Z-score: -0.423 (inactive)
30 min
  furin cleavage Z-score: -2.28 (inactive)

B11: FS-192 (peptide)
chain: CASGHRTRRYAGNASASA
7.5 min
  furin cleavage Z-score: 7 (active)
15 min
  furin cleavage Z-score: 8.02 (active)
30 min
  furin cleavage Z-score: 8.16 (active)

B12: HC1558 (peptide)
chain: CADGAGKRVYAGNASASA
7.5 min
  furin cleavage Z-score: 1.53
15 min
  furin cleavage Z-score: 1.27
30 min
  furin cleavage Z-score: 0.404 (inactive)

B13: HC1062 (peptide)
chain: CATSQTLLFNAGNASASA
7.5 min
  furin cleavage Z-score: 0.00122 (inactive)
15 min
  furin cleavage Z-score: -0.692 (inactive)
30 min
  furin cleavage Z-score: -0.503 (inactive)

B14: FS-2350 (peptide)
chain: CARLKRDPGIAGNASASA
7.5 min
  furin cleavage Z-score: 3.26
15 min
  furin cleavage Z-score: 4.16 (active)
30 min
  furin cleavage Z-score: 3.42

B15: FS-1815 (peptide)
chain: CAVLKRDVDIAGNASASA
7.5 min
  furin cleavage Z-score: 1.04
15 min
  furin cleavage Z-score: -1.55 (inactive)
30 min
  furin cleavage Z-score: 0.353 (inactive)

B16: FS-3140 (peptide)
chain: CAVRKRDLQTAGNASASA
7.5 min
  furin cleavage Z-score: 2.53
15 min
  furin cleavage Z-score: 5.9 (active)
30 min
  furin cleavage Z-score: 5.02 (active)

B17: FS-2991 (peptide)
chain: CARLKRLFLAAGNASASA
7.5 min
  furin cleavage Z-score: 0.382 (inactive)
15 min
  furin cleavage Z-score: -1.83 (inactive)
30 min
  furin cleavage Z-score: -1.56 (inactive)

B18: FS-3142 (peptide)
chain: CAVRKRSPWLAGNASASA
7.5 min
  furin cleavage Z-score: -1.29 (inactive)
15 min
  furin cleavage Z-score: 0.44 (inactive)
30 min
  furin cleavage Z-score: 1.17

B19: HC967 (peptide)
chain: CARLKPTLHGAGNASASA
7.5 min
  furin cleavage Z-score: -0.75 (inactive)
15 min
  furin cleavage Z-score: -0.713 (inactive)
30 min
  furin cleavage Z-score: 0.566 (inactive)

B20: FS-2043 (peptide)
chain: CARLKRDLATAGNASASA
7.5 min
  furin cleavage Z-score: 9.22 (active)
15 min
  furin cleavage Z-score: 11.3 (active)
30 min
  furin cleavage Z-score: 9.07 (active)

B21: FS-2220 (peptide)
chain: CARLKRDRSAAGNASASA
7.5 min
  furin cleavage Z-score: 6.33 (active)
15 min
  furin cleavage Z-score: 8.55 (active)
30 min
  furin cleavage Z-score: 8.68 (active)

B22: FS-3141 (peptide)
chain: CAVRKRQVSLAGNASASA
7.5 min
  furin cleavage Z-score: -1.04 (inactive)
15 min
  furin cleavage Z-score: -0.0874 (inactive)
30 min
  furin cleavage Z-score: 0.617 (inactive)

B23: HC2474 (peptide)
chain: CAKTPCSAHLAGNASASA
7.5 min
  furin cleavage Z-score: -0.289 (inactive)
15 min
  furin cleavage Z-score: -0.529 (inactive)
30 min
  furin cleavage Z-score: -1.11 (inactive)

B24: HC1708 (peptide)
chain: CAMEWCSQHLAGNASASA
7.5 min
  furin cleavage Z-score: 0.411 (inactive)
15 min
  furin cleavage Z-score: 0.726 (inactive)
30 min
  furin cleavage Z-score: 0.812 (inactive)

B25: HC1368 (peptide)
chain: CAEDVVCCSMAGNASASA
7.5 min
  furin cleavage Z-score: -0.171 (inactive)
15 min
  furin cleavage Z-score: 0.686 (inactive)
30 min
  furin cleavage Z-score: 0.101 (inactive)

B26: HC1882 (peptide)
chain: CATTQCSGSWAGNASASA
7.5 min
  furin cleavage Z-score: -0.496 (inactive)
15 min
  furin cleavage Z-score: -1.36 (inactive)
30 min
  furin cleavage Z-score: -0.763 (inactive)

B27: HC1234 (peptide)
chain: CAFRVGLHEYAGNASASA
7.5 min
  furin cleavage Z-score: -0.864 (inactive)
15 min
  furin cleavage Z-score: -0.389 (inactive)
30 min
  furin cleavage Z-score: -0.313 (inactive)

B28: HC2419 (peptide)
chain: CAEVPCHRPPAGNASASA
7.5 min
  furin cleavage Z-score: -0.0603 (inactive)
15 min
  furin cleavage Z-score: 1.24
30 min
  furin cleavage Z-score: -0.795 (inactive)

B29: HC1414 (peptide)
chain: CAEACSLTPPAGNASASA
7.5 min
  furin cleavage Z-score: 0.244 (inactive)
15 min
  furin cleavage Z-score: -0.208 (inactive)
30 min
  furin cleavage Z-score: -0.022 (inactive)

B30: FS-2521 (peptide)
chain: CARRTRSRSPAGNASASA
7.5 min
  furin cleavage Z-score: 2.04
15 min
  furin cleavage Z-score: 2.53
30 min
  furin cleavage Z-score: 4.49 (active)

B31: FS-3067 (peptide)
chain: CARRRRSMDPAGNASASA
7.5 min
  furin cleavage Z-score: 8 (active)
15 min
  furin cleavage Z-score: 9.64 (active)
30 min
  furin cleavage Z-score: 7.14 (active)

B32: FS-2598 (peptide)
chain: CARRRRQLDPAGNASASA
7.5 min
  furin cleavage Z-score: 8.96 (active)
15 min
  furin cleavage Z-score: 10.1 (active)
30 min
  furin cleavage Z-score: 7.56 (active)

B33: FS-2601 (peptide)
chain: CARRTRFISLAGNASASA
7.5 min
  furin cleavage Z-score: -0.682 (inactive)
15 min
  furin cleavage Z-score: 1.63
30 min
  furin cleavage Z-score: 1.87

B34: FS-2794 (peptide)
chain: CARRRRQEEKAGNASASA
7.5 min
  furin cleavage Z-score: -0.167 (inactive)
15 min
  furin cleavage Z-score: 1.69
30 min
  furin cleavage Z-score: -1.54 (inactive)

B35: FS-1790 (peptide)
chain: CARRTRSFSWAGNASASA
7.5 min
  furin cleavage Z-score: 0.729 (inactive)
15 min
  furin cleavage Z-score: 1.95
30 min
  furin cleavage Z-score: 2.68

B36: FS-2076 (peptide)
chain: CARRRRELDPAGNASASA
7.5 min
  furin cleavage Z-score: 11.6 (active)
15 min
  furin cleavage Z-score: 10.7 (active)
30 min
  furin cleavage Z-score: 8.52 (active)

B37: HC1660 (peptide)
chain: CALAAGVGIYAGNASASA
7.5 min
  furin cleavage Z-score: 0.247 (inactive)
15 min
  furin cleavage Z-score: -0.366 (inactive)
30 min
  furin cleavage Z-score: 0.0629 (inactive)

B38: HC715 (peptide)
chain: CAVGWPAPQGAGNASASA
7.5 min
  furin cleavage Z-score: 0.307 (inactive)
15 min
  furin cleavage Z-score: 1.62
30 min
  furin cleavage Z-score: 0.189 (inactive)

B39: HC2340 (peptide)
chain: CAECPCHRPSAGNASASA
7.5 min
  furin cleavage Z-score: 0.0178 (inactive)
15 min
  furin cleavage Z-score: -0.268 (inactive)
30 min
  furin cleavage Z-score: -1.23 (inactive)

B40: FS-2520 (peptide)
chain: CARRTRDLDPAGNASASA
7.5 min
  furin cleavage Z-score: 8.58 (active)
15 min
  furin cleavage Z-score: 8.71 (active)
30 min
  furin cleavage Z-score: 7.24 (active)

B41: HC891 (peptide)
chain: CATVDFSLDPAGNASASA
7.5 min
  furin cleavage Z-score: -0.614 (inactive)
15 min
  furin cleavage Z-score: -1.09 (inactive)
30 min
  furin cleavage Z-score: -1.01 (inactive)

B42: FS-1867 (peptide)
chain: CARRRRELEPAGNASASA
7.5 min
  furin cleavage Z-score: 10.9 (active)
15 min
  furin cleavage Z-score: 11 (active)
30 min
  furin cleavage Z-score: 7.47 (active)

B43: FS-2650 (peptide)
chain: CARATRFWDPAGNASASA
7.5 min
  furin cleavage Z-score: -0.242 (inactive)
15 min
  furin cleavage Z-score: -0.738 (inactive)
30 min
  furin cleavage Z-score: 0.257 (inactive)
